Reference: PubChem BioAssay (NCI)
About 79,000 compounds went through this panel and 15% of them were active in at least one assay; those are over-represented in the sample as a whole. Rule as the data show it: active = growth inhibition above about 70%; inactive = the rest.

Key:
[1] = NCI Yeast Anticancer Drug Screen. Data for the rad50 strain (AID 155);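 also: 0% = growth of vehicle-only cultures of the same strain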; conditions: S. cerevisiae rad50 strain growth inhibition; at 50.0 µM; stronger effect = higher value
Outline: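 Readout: growth inhibition relative to vehicle-treated cultures. Compound exposure was carried out in a genetically defined yeast strain deficient in DNA damage repair.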

[2] = NCI Yeast Anticancer Drug Screen. Data for the mec2-1 strain (AID 157); conditions: S. cerevisiae mec2-1 strain, at 50.0 µM, stronger effect = higher value
Outline: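 Cells of the genetically defined mec2-1 yeast strain are incubated with test compound. Inhibition of growth is calculated against vehicle-treated controls.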

[3] = NCI Yeast Anticancer Drug Screen. Data for the sgs1 mgt1 strain (AID 161);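 also: 0% = growth of cultures given vehicle only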; conditions: S. cerevisiae sgs1 mgt1 strain, at 50.0 µM, stronger effect = higher value
Outline: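 Inhibition of yeast growth, normalised to vehicle-treated controls, is reported for a strain bearing genetic alterations in DNA damage repair.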

[4] = NCI Yeast Anticancer Drug Screen. Data for the cln2 rad14 strain (AID 165);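 also: 0% = growth equal to vehicle treated cultures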; conditions: S. cerevisiae cln2 rad14 strain, at 50.0 µM, stronger effect = higher value
Outline: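 The screen exposed genetically defined yeast (cln2 rad14) to test compounds and scored growth inhibition relative to vehicle-treated controls.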

[5] = NCI Yeast Anticancer Drug Screen. Data for the bub3 strain (AID 167); conditions: S. cerevisiae bub3 mutant strain, at 50.0 µM, stronger effect = higher value
Outline: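 Readout: yeast growth inhibition, expressed relative to vehicle-only wells. The test organism is a mutant strain from a panel with lesions in DNA repair or checkpoint genes.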

[6] = NCI Yeast Anticancer Drug Screen. Data for the mlh1 rad18 strain (AID 175); conditions: S. cerevisiae mlh1 rad18 strain growth inhibition; at 50.0 µM; stronger effect = higher value
Outline: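 Compound-treated yeast growth, normalised to vehicle controls. Strain bears defined DNA repair mutations.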

Measured: growth inhibition

CCOP(=O)(CCCCCCP(=O)(OCC)OCC)OCC
inactive: [1] 30.4% | [2] 18.4% | [3] -0.2% | [4] -31.1% | [5] 8.45% | [6] 32.9%

CC(=O)OC1C(=C(Br)Br)C(COC(=O)c2ccccc2)OC1n1cnc2c(NC(=O)c3ccccc3)ncnc21 (stereo not given)
inactive: [1] 8.3% | [2] 8.8% | [3] 10.4% | [4] 0.1% | [5] 16.9% | [6] 25.9%

CCC1CC(=O)NC(=O)NC1=O (stereo not given)
inactive: [1] -4.6% | [2] 30.8% | [3] -3.75% | [4] 12.1% | [5] 7.2% | [6] 6.9%

CCCCCCCCC(=O)c1c(OC)oc(C=O)cc1=O
inactive: [1] -0.5% | [2] -22.8% | [3] 31.8% | [4] 26.2% | [5] -19.6% | [6] 4%

c1ccc2c(c1)cnc1c3ccccc3ccc21
inactive: [1] 10.1% | [2] -7.85% | [3] -8.6% | [4] -21.9% | [5] 6.85% | [6] -0.5%

O=C1C(c2ccccc2)=C(c2ccccc2)c2ccc(Cl)cc21
inactive: [1] 13.7% | [2] 15.6% | [3] 8.85% | [4] 7.75% | [5] 0.45% | [6] 6.45%

Cc1cc(C(O)CNCCn2cnc3c2c(=O)n(C)c(=O)n3C)ccc1O (stereo not given)
inactive: [1] 38.8% | [2] -1.95% | [3] 19.4% | [4] 25.1% | [5] -4.95% | [6] 12.3%

CC(=O)OC(=O)C(=O)C(F)C(O)C(C)C (stereo not given)
inactive: [1] -16.6% | [2] -13.9% | [3] -14.2% | [4] -10.4% | [5] -13.4% | [6] 7.45%

c1cnn([B-]2(n3cccn3)n3ccc[n+]3[B-](n3cccn3)(n3cccn3)n3ccc[n+]32)c1
inactive: [1] 0.85% | [2] -11.6% | [3] 9.2% | [4] -8.85% | [5] 14.1% | [6] -4.05%

O=c1oc(-c2cccc(C[n+]3ccccc3)c2)nc2cc(Cl)ccc12
inactive: [1] -14.9% | [2] -6.8% | [3] -11.4% | [4] -0.45% | [5] -7.1% | [6] -4.75%

C[Si]1(C)CC[Si](C)(C)OS(=O)(=O)O1
inactive: [1] 8.2% | [2] -8.35% | [3] -4.75% | [4] -49.8% | [5] -9.05% | [6] 3.6%

CCCCCCCCCCCCCCCC(=O)OCC(COP(=O)(O)OC1CCC2(C)C(=CCC3C2CCC2(C)C(C(C)CCCC(C)C)CCC32)C1)OC(=O)CCCCCCCCCCCCCCC (stereo not given)
inactive: [1] 1.9% | [2] 4.05% | [3] 22.2% | [4] -5.5% | [5] -3.1% | [6] -4.8%

CC/C(Cl)=N\OC(=O)Nc1ccc(F)cc1F
inactive: [1] 2.2% | [2] -12.1% | [3] -4.05% | [4] 7.05% | [5] -6.45% | [6] -26.4%

COC1CCC(C2=NC3CCCCC3SC2)CC1 (stereo not given)
inactive: [1] 13.6% | [2] 18.8% | [3] 21.5% | [4] -10.6% | [5] 54.8% | [6] 31.7%

COc1ccc(C(=O)C2CC(=O)NC2=O)cc1 (stereo not given)
inactive: [1] -11.6% | [2] -5.95% | [3] -1.8% | [4] -38.5% | [5] -0.7% | [6] -0.4%

O=C1C(SCCO)=C(SCCO)C(=O)c2[nH]cnc21
inactive: [1] 13.8% | [2] -10.4% | [3] 6.5% | [4] -0.85% | [5] 6.8% | [6] 4.15%

c1ccc(C[n+]2ccc3c(c2)CCCC3)cc1
inactive: [1] -1% | [2] -13.2% | [3] 27.8% | [4] 17.3% | [5] 19.1% | [6] 6.4%

CCOC(=O)Cn1ccc[n+]1CC(=O)c1ccccc1
inactive: [1] -14.9% | [2] 7.9% | [3] 17.4% | [4] -16.2% | [5] -15.4% | [6] -3.1%

O=COC1CC2CC1c1ccccc12 (stereo not given)
inactive: [1] 4.8% | [2] -9.7% | [3] -1.7% | [4] -7.8% | [5] -3.85% | [6] 6.8%

O=C(O)c1ccc(Nc2nc3ccccc3nc2-c2cccs2)cc1
inactive: [1] 2.9% | [2] 18.6% | [3] 5.95% | [4] 20.7% | [5] 12.2% | [6] -9.7%
